Tau FP inhib: tau fibrillization inhibition (FP) | 0.39% of 280,000 active | K18 P301L tau heparin fibrillization, Alexa594 FP, 6 h | Potency, µM (highest dose often 57.7 µM), for inactives: at the top dose activity, negative = inhibition, usual class: inhibitors | AID 1468; note: potency is the fitted concentration of half-maximal effect; nearly all actives have a fitted effect of over 55% in size
Target sequence (P10636 561-689 P618L limits assumed): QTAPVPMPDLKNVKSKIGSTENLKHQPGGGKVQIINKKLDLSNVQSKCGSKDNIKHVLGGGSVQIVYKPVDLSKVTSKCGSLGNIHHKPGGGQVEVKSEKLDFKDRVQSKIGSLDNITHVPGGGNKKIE
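Human tau K18 […] P301L fragment, 15 uM unlabeled plus 0.24 uM Alexa 594-labeled tau (final), with compound and 20 uM heparin in 100 mM sodium acetate pH 7; 6 hr at 37 C, then Alexa 594 FP read.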
Sfp PPTase inh: blocks B. subtilis Sfp PPTase activity. Biochemical Sfp PPTase activity, qHTS. Potency, µM, inactives show largest response in the series, negative = inhibition, usual class: inhibitors. 3.5% of 310,000 active. AID 1490;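 note: the enzyme is Sfp with the accession as filed and its product quenches rhodamine fluorescence; potency is the fitted concentration of half-maximal effect; 0% = enzyme reaction without inhibitor and -100% = no enzyme wells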
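With Hepes-Na pH 7.6 buffer containing 10 mM MgCl2, Sfp (15 nM) modified BHQ-2-YbbR (12.5 uM) using rhodamine-CoA (5 uM). Two reads 30 minutes apart at 525/598 nm yielded each well's rate.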
FBPA coupling cs: inhibits coupling enzyme system, counter-screen for aldolase hits; activity change, negative = inhibition, % at 58.2 µM, hits read low; coupling enzyme system counterscreen, AmpLite Red fluorescence; AID 2472; 0.67% of 290,000 active; in the data active = activity change below about -30%
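Coupling enzymes only (glyceraldehyde-3-phosphate) + compound, at 57.5 uM final, 10 min RT; add substrate/coupling/AmpLite Red mix, 20 min RT; fluorescence ex 525/em 598 nm. Actives flag coupling-system interference.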
G9a inh: inhibitors of human histone lysine methyltransferase G9a; G9a H3K9 monomethylation, AlphaScreen, 2 h; Potency, µM (top dose mostly 102 µM), without a hit: top-dose activity, negative = inhibition, hits mostly inhibitors; 8.8% of 350,000 active; Q96KQ7; note: potency is the fitted concentration of half-maximal effect; nearly all actives have a fitted effect of over 75% in size
Target sequence (Q96KQ7 913-1193 limits assumed): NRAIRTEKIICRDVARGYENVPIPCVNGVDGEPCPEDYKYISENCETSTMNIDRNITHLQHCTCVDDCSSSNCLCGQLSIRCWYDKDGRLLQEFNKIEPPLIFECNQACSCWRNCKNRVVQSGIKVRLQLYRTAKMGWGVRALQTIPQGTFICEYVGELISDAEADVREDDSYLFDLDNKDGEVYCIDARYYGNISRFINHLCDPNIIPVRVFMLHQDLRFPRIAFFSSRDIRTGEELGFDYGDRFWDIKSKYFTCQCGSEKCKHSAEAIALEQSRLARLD
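Step 1: enzyme (final 20 nM) with compound, 15 min RT. Step 2: substrate peptide 500 nM and SAM 20 uM, 2 h RT. Step 3: anti-H3K9me1 antibody and AlphaScreen beads, 10 min, then plate read.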
Tau ThT inhib: inhibitors of human tau fibril formation, thioflavin T binding; P10636; recombinant tau K18 P301L, heparin-induced fibrillization, ThT fluorescence; Potency, µM (titrated, usually from 57.4 µM), without a hit: top-dose activity, negative = inhibition, usual class: inhibitors; 2.1% of 270,000 active; AID 1460; note: potency is the fitted concentration of half-maximal effect; nearly all actives have a fitted effect of over 55% in size
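ThT emission at 510 nm, taken 1 hr after adding 30 uM dye, quantifies aggregates formed when 20 uM heparin acts on human tau K18 P301L for 6 hr at 37 C.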
Tau fluor counter: counter-screen for tau fibril formation inhibitors; tau K18 P301L Alexa594 fluorescence, heparin fibrillization; Potency, µM (highest dose often 57.7 µM), for inactives: at the highest dose activity change, negative = decrease; 0.93% of 280,000 active; AID 1463; note: potency is the fitted concentration of half-maximal effect; nearly all actives have a fitted effect of over 55% in size
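Human tau K18 P301L (15 uM unlabeled, 0.24 uM Alexa 594-labeled) in 100 mM sodium acetate pH 7 with 20 uM heparin, 6 hr at 37 C. ThT 30 uM added, 1 hr ambient; Alexa 594 FP and total fluorescence read at 555/632 nm.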
* hit, by the source's call; ? = inconclusive; . = not tested or not shown; ! = not confirmed by another sample; [ ] = another dose, or the depositor's remark. Most compounds without a hit are left out; they make up all but 11% or so of the library. Unless noted, calls come from the whole dose curve; as a rule, active = well fitted curve in the direction sought with a large enough effect; inconclusive = small, poorly fitted or top-dose-only effect, or another doubt; inactive = no such curve, though single readings can be large; an effect the other way counts as inactive or inconclusive. Unless noted, % is set by controls: 0 for no effect and ±100 for the full control effect.

SMILES	Tau FP inhib	Sfp PPTase inh	FBPA coupling cs	G9a inh	Tau ThT inhib	Tau fluor counter
COc1ccc(N(C)C(=O)NCc2noc3ccc(C)cc23)c(OC)c1	-3%	.	.	20%[59 µM]	-7%	-15%
CC(C)N=C1NN=C(c2ccc(F)cc2)CS1	-12%	56µM*	-2	?	?	-11%
O=C(CN1C(=O)COc2ccccc21)N(Cc1ccccc1)Cc1ccccn1	?	-3%	0	?	-3%	-16%
NNc1nc2c(Cl)ccc(Cl)c2s1	?	5%	1	?	11µM*	10µM*[quencher]
Cc1n[nH]c(=O)nc1N/N=C/c1ccco1	-2%	40µM*	-2	-40%	?	-12%
COc1cc(OC)cc(C(=O)NNC(=O)CN2C(=O)NC(C)(c3ccccc3)C2=O)c1 (centres undefined)	.	.	.	7%	.	.
Cc1noc(NS(=O)(=O)c2ccc(N/C=C\C(=O)c3cccc4ccccc34)cc2)c1C	-5%	79µM*	11	?	10µM*	-16%
C=CCN1C(=O)c2ccc(C(=O)NCCc3ccc(OC)c(OC)c3)cc2C1=O	.	24%	4	23%	.	.
C=CCSc1nc2sc3c(c2c(=O)n1-c1ccc(C)cc1)CCN(C)C3	.	-1%	1	?	.	.
COc1cc(OC)cc(C(=O)Nc2ccc(N3CCOCC3)cc2N2CCOCC2)c1	.	.	.	18µM*	.	.
CCC(=O)N1CCCc2cc(S(=O)(=O)N3CCC(C(=O)Nc4ccc(C#N)cc4)CC3)ccc21	-5%	.	.	24%[59 µM]	-6%	-26%
COc1ccc(-n2ncc(C(=O)NCCCN3CCCCC3)c2C2CCN(C(=O)OC(C)(C)C)CC2)cc1	-4%	.	.	-9%[59 µM]	-5%	-7%
Cc1occc1C(=O)N1CCN(C(c2ccccc2)c2ccccc2)CC1	6%	-7%	-3	40µM*	-2%	12%
CCOc1ccc(C(=O)NCC(c2ccco2)N2CCOCC2)cc1 (centres undefined)	.	.	.	-18%	.	.
CCOc1ccc(NC(=O)COC(=O)C2(C)CC2(Cl)Cl)c([N+](=O)[O-])c1 (centres undefined)	18%	-15%	3	13µM*	?	-25%
COc1ccc(-c2noc(-c3ccc(N4CCN(c5ccc(OC)cc5)CC4)c([N+](=O)[O-])c3)n2)cc1	3%	.	.	-30%[59 µM]	2%	-8%
CSc1ccccc1C(=O)Nc1ccccc1C(=O)N1CCCC1	1%	6%	-1	-2%[59 µM]	-1%	5%
O=[N+]([O-])c1ccc(/C=N\N2CCN(c3ccc(Cl)cc3)CC2)cc1	3%	7%	1	-31%	2.2µM*	-16%
COc1ccc(-c2oc3ccccc3c2C#CC(C)(C)O)cc1	.	.	.	-21%[0.501 µM]	.	.
Nc1nc2c(c(=O)[nH]1)C(c1cccc3ccccc13)C1=C(N2)c2ccccc2C1=O (centres undefined)	-10%	56µM*	-16	35µM*	10µM*	?
Cc1ccc(NC(=S)Nc2ccc3cn[nH]c3c2)cc1C	3%	-12%	3	?	?	-19%
COc1ccccc1OCCCCN1CCN(c2ccccc2OC)CC1	-7%	56µM*	-5	2µM*	-7%	-7%
CCOC(=O)c1ccc(N2C(=O)c3n[nH]c(C)c3C2c2cccnc2)cc1 (centres undefined)	-6%	17%	4	-9%	-4%	-8%
Cc1cc(-c2csc(N)n2)c(C)n1CCC(C)C	-16%	50µM*	-7	10µM*	?	?
COc1ccccc1C(=O)Nc1c(C(=O)Nc2ccccc2F)oc2ccccc12	?	.	.	-35%[59 µM]	0%	?
SMILES	Tau FP inhib	Sfp PPTase inh	FBPA coupling cs	G9a inh	Tau ThT inhib	Tau fluor counter
C/C(=C1/C(=O)N(c2ccc([N+](=O)[O-])cc2)N=C1c1ccccc1)N(C)C	-3%	13%	-1	17%[2.33 µM]	?	?
O=C(Cn1c(SCCOc2ccccc2)nc2ccccc21)N1CCOCC1	-12%	.	.	-29%[59 µM]	4%	-12%
COc1ccccc1NC(=O)CSc1nnc(Cc2ccccc2)o1	-4%	9%	2	14µM*	-2%	-6%
COc1ccc(OC)c(S(=O)(=O)Nc2ccc(O)c(Sc3ncn[nH]3)c2)c1	-3%	35µM*	-4	7.9µM*	-9%	-6%
CN1C(=O)N(C)C2=NNC=NC2(O)C1=O (centres undefined)	-2%	-25%	-46*	.	-6%	-5%
CN(C)CCCNC(=O)/C(=C/c1ccc(-c2ccc([N+](=O)[O-])cc2)o1)NC(=O)c1ccccc1	.	11%	2	-4%	.	.
CCS(=O)(=O)N1CCC2(CC1)OC(=O)C(C)=C2C(=O)NCc1ccccc1C	0%	.	.	9%[59 µM]	3%	-4%
CCOc1cc(/C=C2/C(=O)N(c3ccccc3)N=C2C)ccc1OC(=O)c1cccs1	3%	-18%	-6	40µM*	?	-23%
COc1cccc(NC(=S)NCc2ccc3c(c2)cc(C)n3C)c1	4%	20%	-4	35µM*	-9%	?
Cc1ccc(CNC(=O)C2CCN(S(=O)(=O)c3ccc4c(c3)CC(C)N4C(=O)C3CCC3)CC2)o1 (centres undefined)	.	-21%	-1	?	.	.
Cc1cccc(CC(=O)Nc2ccc(C(=O)N3CCOCC3)cc2)c1	.	5%	.	18%	.	.
CCc1cccc(C)c1NC(=O)C1C2CCC(O2)C1C(=O)O (centres undefined)	1%	19%	1	23%[59 µM]	-3%	-2%
S=C(NCc1ccccc1)NCc1cccc(Cl)c1	.	14%	.	42%	.	.
C#CCN1C(C)=C(C(=O)OC)C(c2cccc([N+](=O)[O-])c2)C(C(=O)OCC)=C1C (centres undefined)	9%	.	.	11µM*!	?	?
CCCCNc1cc(NC2CCCCC2)c2c3c(onc13)-c1ccccc1C2=O	1%	.	.	2µM*	?	?
CCN1CCN(c2cc(C)c3cc(NC(=S)N4CCCC(C)C4)ccc3n2)CC1 (centres undefined)	6%	8%	-3	45µM*	?	-29%
Nn1cc(-c2ccccc2)nc1SCC(=O)NC1CCS(=O)(=O)C1 (centres undefined)	4%	4%	4	-39%[59 µM]	-14%	-2%
CN(C)C(=O)c1ccc(-c2cncnc2NCc2ccccc2)cc1	.	14%	6	1%[0.501 µM]	.	.
C=CCSC1=Nc2cc(OC)c(OC)cc2C2=NC(=O)CN12	-2%	-10%	0	50µM*	-4%	-1%
CCC(=O)c1ccc(OCC(=O)Nc2cc(S(=O)(=O)N3CCCCC3)ccc2OC)cc1	.	-2%	.	-3%	.	.
COc1cc(OC)cc(C(=O)N2CCN(Cc3ccccc3Br)CC2)c1	7%	56µM*	1	.	-3%	0%
COCCOC(=O)C1=C(C)NC(=O)NC1c1ccc(-c2ccc(F)cc2)o1 (centres undefined)	1%	-16%	4	50µM*	-6%	-1%
CC1CCCCC1NC(=O)CCCn1c(=S)[nH]c2ccsc2c1=O (centres undefined)	.	-1%	1	32µM*	.	.
